Molecules are shown by their SMILES. The source made the active and inactive calls. Unless noted, the rule behind the calls is not given here.

These results are taken from PubChem BioAssay.

Test [1] is described as follows: liver-stage malaria parasite load reduction – cell-based, known kinase inhibitor set, luminescence, hepatoma host viability (AID 624392).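 Note: infected cells incubated roughly two days before readout.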 Conditions: Plasmodium liver stage in hepatoma cells, luciferase luminescence, concentration not given here; liver cell % of control: measured here: host liver cell viability; parasite % of control: stronger effect = lower value.
Test [2] is described as follows: altered dexamethasone sensitivity, NF-kB reporter, cell-based, luciferase, IL-1B stimulus (AID 624486).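 For percent of negative control (+Dex): 100% = mean signal of vehicle control wells on the plate.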 The settings on record: IL-1B + dexamethasone, luminescence; percent of negative control (+Dex): actives lie on both sides, concentration not given here; z-score: measured here: IL-1B alone, no Dex.
The nature of test [3]: C. elegans survival during P. aeruginosa infection – whole organism (AID 651566).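 Note: tested at 14 µM; sign flipped so higher z means a lower ratio.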 Conditions: C. elegans killed by P. aeruginosa, survival ratio.
The nature of test [4]: pro-inflammatory signaling induction in mouse macrophages – cell-based, murine, luminescence (AID 652131). Conditions: murine macrophage pro-inflammatory reporter, stronger effect = higher value.
Test [5] has as its target Cellular tumor antigen p53 (Homo sapiens) (UniProt P04637). The test can be described thus: GFP-p53 level modulators in HPV16+ cells – imaging, known kinase inhibitor set, EGFP/DsRed ratio (AID 1053116).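 Note: cells exposed to compounds for 24 h at 37 °C before reading.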 Conditions: GFP-p53 stability, stronger effect = higher value; EGFP object count: measured here: GFP-p53 positive objects count.
Test [6] can be described thus: inducers of IRF3 signaling, differentiated THP-1 – cell-based, PMA-stimulated THP-1, luminescence (AID 1053176). The settings on record: PMA-differentiated THP-1, IRF3 reporter luminescence; stronger effect = higher value.
Test [7] in a line: MELAS cybrid and Rieske KO viability enhancers – cell-based, MELAS cybrids, Rieske KO mouse fibroblasts, CellTiter-Glo, primary screen (AID 1508586;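 active = mean z-score across replicates of 1.96 or higher in either the MELAS or the Rieske mutant cell line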;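 note: z relative to plate mean and SD of compound and empty wells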). The settings on record: low glucose. (In general: In ATP-based viability assays light output follows the ATP content of the culture.)
The mark [8] stands for this setting: MELAS cybrid survival, CellTiter-Glo 48 h, stronger effect = higher value.
Where [9] appears, read: Rieske KO mouse fibroblast survival, CellTiter-Glo 72 h.

Sequence of Cellular tumor antigen p53 (Homo sapiens) (P04637 whole entry, looked up): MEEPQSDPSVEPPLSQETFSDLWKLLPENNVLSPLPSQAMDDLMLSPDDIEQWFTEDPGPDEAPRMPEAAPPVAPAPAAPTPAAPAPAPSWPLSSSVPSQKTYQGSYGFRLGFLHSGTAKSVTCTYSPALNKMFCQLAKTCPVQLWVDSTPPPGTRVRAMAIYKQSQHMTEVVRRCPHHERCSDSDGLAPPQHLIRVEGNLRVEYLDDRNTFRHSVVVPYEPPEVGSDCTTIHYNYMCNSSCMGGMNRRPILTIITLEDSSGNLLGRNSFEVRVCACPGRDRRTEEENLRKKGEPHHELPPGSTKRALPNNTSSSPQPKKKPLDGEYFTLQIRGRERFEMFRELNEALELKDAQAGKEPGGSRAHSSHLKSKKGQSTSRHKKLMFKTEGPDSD

`O=C1Nc2ccc(C(=O)c3ccco3)cc2/C1=C/c1cc(Cl)c(O)c(Cl)c1` displayed a liver cell % of control in test [1] of 143%. Moreover, the parasite % of control in test [1] is 74.2% (inactive). The percent of negative control (+Dex) in test [2] was 91% (inactive). Further, the z-score in test [2] was 0.035; in test [3], 0.21 (inactive); in test [4], -0.774 (inactive); in test [7] (setting [8]), -1.39 (inactive); in test [7] (setting [9]), -0.429. In addition, in test [5], the EGFP object count amounted to 4.5. For the same compound, the EGFP/DsRed ratio in test [5] was 0.0627 (inactive). Moreover, in test [6], the fraction signal was -0.005 (inactive).
Turning to `NS(=O)(=O)c1cccc(N=Cc2c(O)[nH]c3ccccc23)c1`, in test [1], the liver cell % of control is 80.7%. In test [1], the parasite % of control was 106% (inactive). Also, the percent of negative control (+Dex) in test [2] was 89.5% (inactive). Also, the z-score is 0.485 in test [2]; -1.3 (inactive) in test [3]; 1.25 (inactive) in test [4]; 1.07 (inactive) in test [7] (setting [8]); -0.155 in test [7] (setting [9]). The EGFP object count in test [5] is 7. For the same compound, the EGFP/DsRed ratio in test [5] is 0.162 (inactive). For the same compound, the fraction signal in test [6] is -0.0005 (inactive).
The compound `Fc1cccc(COc2ccc(Nc3ncnc4cc(-c5ccc[nH]5)sc34)cc2Cl)c1` registered a liver cell % of control in test [1] of 45.8%. Besides, in test [1], the parasite % of control was 16.2% (inactive). Also, the percent of negative control (+Dex) in test [2] was 66.5% (inactive). Besides, the z-score in test [2] is -1.57; in test [3], 0.215 (inactive); in test [4], -0.371 (inactive); in test [7] (setting [8]), -0.761 (inactive); in test [7] (setting [9]) it was -0.0837. The EGFP object count in test [5] worked out at 3. Moreover, the EGFP/DsRed ratio in test [5] is 0.034 (inactive). The fraction signal in test [6] is -0.0045 (inactive).
As for `Oc1[nH]c2ccccc2c1C=Nc1ccc(-n2cncn2)cc1`, the liver cell % of control in test [1] is 80.6%. For the same compound, the parasite % of control in test [1] is 240% (inactive). In test [2], the percent of negative control (+Dex) is 142% (active). Further, the z-score in test [2] is 4.13; in test [3], -0.065 (inactive); in test [4] it was 3.17 (inactive); in test [7] (setting [8]) it was 0.931 (inactive); in test [7] (setting [9]) it was -0.448. For the same compound, the EGFP object count in test [5] was 8.5. Moreover, in test [5], the EGFP/DsRed ratio was 0.377 (inactive). Further, the fraction signal in test [6] is -0.0045 (inactive).
Consider `N=C1N=C(N)C(=Cc2ccc3ncccc3c2)S1`, for which, in test [1], the liver cell % of control is 121% and the parasite % of control was 61.8% (inactive). Further, in test [2], the percent of negative control (+Dex) was 98.5% (inactive) and the z-score is 1.46. In test [5], the EGFP object count was 3.5 and the EGFP/DsRed ratio is 0.171 (inactive). The fraction signal in test [6] is 0.006 (inactive).
Turning to `CNC(=O)c1cc(-c2ccc(F)cc2)cc(-c2ccc(S(=O)(=O)N3CCCC3)cc2)c1N`, in test [1], the liver cell % of control is 102%. In addition, in test [1], the parasite % of control is 80.4% (inactive). Also, the percent of negative control (+Dex) in test [2] is 92% (inactive). For the same compound, the z-score was -0.05 in test [2]; 0.5 (inactive) in test [3]; -0.377 (inactive) in test [4]; -0.388 (inactive) in test [7] (setting [8]); -0.623 in test [7] (setting [9]). Besides, in test [5], the EGFP object count worked out at 6.5. The EGFP/DsRed ratio in test [5] was 0.244 (inactive). Further, the fraction signal in test [6] is -0.007 (inactive).
For the compound `O=C1NC(=NCCc2cccc(F)c2)SC1=Cc1ccc2ncccc2c1`, in test [1], the liver cell % of control worked out at 113% and the parasite % of control was 54% (inactive). In addition, in test [2], the percent of negative control (+Dex) was 85.5% (inactive) and the z-score was -0.65. Also, in test [5], the EGFP object count was found to be 5.5 and the EGFP/DsRed ratio was 0.176 (inactive). Besides, in test [6], the fraction signal is -0.018 (inactive).
For `CC(C)(O)CCc1cccc(C(=O)c2cnn(-c3ccc(F)cc3)c2N)c1`, in test [1], the liver cell % of control came out at 105% and the parasite % of control was 56.9% (inactive). In test [2], the percent of negative control (+Dex) was 110% (inactive) and the z-score was 0.16. In test [5], the EGFP object count was 1.5 and the EGFP/DsRed ratio is 0.0442 (inactive). Besides, in test [6], the fraction signal is 0.0185 (inactive).
Take `CC(C)Nc1ncc2cc(Oc3ccc(F)cc3F)c(=O)n(C)c2n1`: in test [1], the liver cell % of control turned out to be 99.2% and the parasite % of control was 50.9% (inactive). In addition, in test [2], the percent of negative control (+Dex) is 95.5% (inactive) and the z-score was -0.005. For the same compound, in test [5], the EGFP object count stood at 1 and the EGFP/DsRed ratio was 0.00675 (inactive). Moreover, the fraction signal in test [6] was -0.0005 (inactive).
With `COc1cccc(C2=C(c3cn(C)c4cc(F)ccc34)C(=O)NC2=O)c1`, in test [1], the liver cell % of control was determined as 128% and the parasite % of control was 31.5% (inactive). For the same compound, in test [2], the percent of negative control (+Dex) is 114% (inactive) and the z-score amounted to 0.535. For the same compound, in test [5], the EGFP object count was 7 and the EGFP/DsRed ratio is 0.327 (inactive). For the same compound, the fraction signal in test [6] is 0.0095 (inactive).
In the case of `Nc1c(C(=O)c2cccc(C(O)CO)c2)cnn1-c1ccc(F)cc1` (stereo unspecified), in test [1], the liver cell % of control was determined as 101% and the parasite % of control was 60.5% (inactive). Also, in test [2], the percent of negative control (+Dex) is 110% (inactive) and the z-score was found to be 1.48. Moreover, in test [5], the EGFP object count came to 4.5 and the EGFP/DsRed ratio was 0.197 (inactive). In test [6], the fraction signal is 0.0035 (inactive).
In test [1], `NC(=O)c1ccc2c(-c3ccnc(NCCCO)n3)c(-c3ccc(F)cc3)nn2c1` had a liver cell % of control of 85.3%. In test [1], the parasite % of control was 58.4% (inactive). For the same compound, in test [2], the percent of negative control (+Dex) is 106% (inactive). Besides, the z-score was 0.705 in test [2]; -0.18 (inactive) in test [3]; 0.119 (inactive) in test [4]; -0.11 (inactive) in test [7] (setting [8]); -0.24 in test [7] (setting [9]). Moreover, the EGFP object count in test [5] was found to be 4. In addition, in test [5], the EGFP/DsRed ratio is 0.0827 (inactive). Also, in test [6], the fraction signal was 0.003 (inactive).
For the compound `CC(=O)Nc1ccc2c(c1)c(C1=C(c3cn(C)c4ccccc34)C(=O)NC1=O)cn2C`, in test [1], the liver cell % of control worked out at 87.4% and the parasite % of control is 47.8% (inactive). Moreover, in test [2], the percent of negative control (+Dex) is 97.5% (inactive) and the z-score is -1.79. In test [5], the EGFP object count stood at 35.5 and the EGFP/DsRed ratio was 0.557 (inactive). The fraction signal in test [6] was -0.0135 (inactive).
Turning to `Nc1c(C(=O)c2cccc(-c3cccnc3)c2)cnn1-c1ccc(F)cc1F`, in test [1], the liver cell % of control came to 175% and the parasite % of control was 28.3% (inactive). Further, in test [2], the percent of negative control (+Dex) is 110% (inactive) and the z-score came out at 0.74. Moreover, in test [5], the EGFP object count turned out to be 4.5 and the EGFP/DsRed ratio was 0.0328 (inactive). In test [6], the fraction signal was 0.0015 (inactive).
Turning to `Nc1c(C(=O)c2cccc(CCS(N)(=O)=O)c2)cnn1-c1ccc(F)cc1`, in test [1], the liver cell % of control came to 92.4% and the parasite % of control is 53.8% (inactive). Besides, in test [2], the percent of negative control (+Dex) is 105% (inactive) and the z-score came out at 0.275. Also, in test [5], the EGFP object count stood at 2 and the EGFP/DsRed ratio is 0.0563 (inactive). In addition, the fraction signal in test [6] is 0.0055 (inactive).
In the case of `CN1CCN(CC#Cc2cccc(C(=O)c3cnn(-c4ccc(F)cc4)c3N)c2)CC1`, in test [1], the liver cell % of control is 96.5% and the parasite % of control is 46.3% (inactive). For the same compound, in test [2], the percent of negative control (+Dex) is 104% (inactive) and the z-score is 0.495. For the same compound, in test [5], the EGFP object count was determined as 3.5 and the EGFP/DsRed ratio is 0.0523 (inactive). Besides, the fraction signal in test [6] was 0.0015 (inactive).
